Source: the supplement of paper PMC10127200
Where a name gives a salt, the structure may show the parent alone.

What follows are compounds tested on OVCAR4 (assay: Euclidean distance of Cell Painting phenotypic profile (signed KS, 77 features) to DMSO centroid (dimensionless distance); 5 or 10 uM (library dependent); higher = stronger phenotypic change vs DMSO (phenoactivity)). Conditions: 48 h.
Outline: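 At 10 or 5 uM, as set by the library, and 0.1% DMSO final, compounds were applied for 48 h to five cancer lines and one healthy fibroblast line. Stained cells were imaged confocally at 20X in 9 fields per well, and Harmony extracted 77 features scored as signed Kolmogorov-Smirnov statistics against vehicle wells on the same plate. Profiles underwent plate-position correction, correlation weighting and replicate averaging at the top dose. Phenoactivity is the Euclidean distance from each such profile to the median vehicle profile.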
`CN(C)Cc1ccc(-c2nc3cccc4c3n2CCNC4=O)cc1` was tested, and the Euclidean distance was 1.41.
For `C[C@@]1(c2cc(-c3cncnc3)c(F)cc2F)CCSC(N)=N1`, the Euclidean distance was 0.965.
`COCCOc1ccc2c(c1)ncn2-c1ccc2cccc(N3CCC(N)CC3)c2n1` gave an Euclidean distance of 3.88.
For `CCc1c(C(=O)NCCc2ccc(N3CCCCC3)cc2)[nH]c2ccc(Cl)cc12`, the Euclidean distance was 1.47.
`NS(=O)(=O)c1cc2c(cc1Cl)NCNS2(=O)=O` [Hydrochlorothiazide] gave an Euclidean distance of 0.927.
`COc1ccc(-c2cc(=S)ss2)cc1` [Anethole trithione] gave an Euclidean distance of 1.06.
`CNC(=O)CN(CCN(CCN(CC(=O)[O-])CC(=O)NC)CC(=O)[O-])CC(=O)[O-].[Gd+3]` [Gadodiamide] showed an Euclidean distance of 1.1.
Compound `Cc1ccc2c(=O)c3cccc(CC(=O)O)c3oc2c1C` [DMXAA (Vadimezan)] has an Euclidean distance of 1.04.
For `CCN(CC)CCOC(=O)C(c1ccccc1)c1ccccc1` [Adiphenine HCl], the Euclidean distance was 0.992.
`C=CCc1cc(OC)c(O)c(C(=O)NCCO)c1` [Alibendol] showed an Euclidean distance of 0.912.
For `c1ccc(C2CN3CCSC3=N2)cc1` (single isomer, unassigned; (-)) [(-)-Tetramisole], the Euclidean distance was 2.19.
With `C=CCn1c(=O)c2cnc(Nc3ccc(N4CCN(C)CC4)cc3)nc2n1-c1cccc(C(C)(C)O)n1` the Euclidean distance was 3.95.
`COc1cc(NS(=O)(=O)c2ccc(N)cc2)nc(OC)n1` [Sulphadimethoxine] showed an Euclidean distance of 1.44.
With `CC(C)C(=O)c1c(C(C)C)nn2ccccc12` [Ibudilast] the Euclidean distance was 1.29.
`C[C@@H]1CN(CC(=O)Nc2ccc3c(c2)Cc2cccc(-c4cc(=O)cc(N5CCOCC5)o4)c2S3)C[C@H](C)O1` was tested, and the Euclidean distance was 2.14.
